Measurements taken from article PMC4336329 (PLoS ONE, 2015).
Among all 310,000 compounds or so, about 14,000 (4.5%) showed an effect of 50% or more. The effect is printed as a negative number. The full list was thinned out, with strong results kept by preference.

These compounds were tested against human ether-à-go-go-related gene (hERG) potassium channel (human, UniProt Q12809) (assay: primary screen, population patch clamp on CHO cells stably expressing hERG; higher = less effect of the substance).
human ether-à-go-go-related gene (hERG) potassium channel, sequence (Q12809 whole entry, looked up): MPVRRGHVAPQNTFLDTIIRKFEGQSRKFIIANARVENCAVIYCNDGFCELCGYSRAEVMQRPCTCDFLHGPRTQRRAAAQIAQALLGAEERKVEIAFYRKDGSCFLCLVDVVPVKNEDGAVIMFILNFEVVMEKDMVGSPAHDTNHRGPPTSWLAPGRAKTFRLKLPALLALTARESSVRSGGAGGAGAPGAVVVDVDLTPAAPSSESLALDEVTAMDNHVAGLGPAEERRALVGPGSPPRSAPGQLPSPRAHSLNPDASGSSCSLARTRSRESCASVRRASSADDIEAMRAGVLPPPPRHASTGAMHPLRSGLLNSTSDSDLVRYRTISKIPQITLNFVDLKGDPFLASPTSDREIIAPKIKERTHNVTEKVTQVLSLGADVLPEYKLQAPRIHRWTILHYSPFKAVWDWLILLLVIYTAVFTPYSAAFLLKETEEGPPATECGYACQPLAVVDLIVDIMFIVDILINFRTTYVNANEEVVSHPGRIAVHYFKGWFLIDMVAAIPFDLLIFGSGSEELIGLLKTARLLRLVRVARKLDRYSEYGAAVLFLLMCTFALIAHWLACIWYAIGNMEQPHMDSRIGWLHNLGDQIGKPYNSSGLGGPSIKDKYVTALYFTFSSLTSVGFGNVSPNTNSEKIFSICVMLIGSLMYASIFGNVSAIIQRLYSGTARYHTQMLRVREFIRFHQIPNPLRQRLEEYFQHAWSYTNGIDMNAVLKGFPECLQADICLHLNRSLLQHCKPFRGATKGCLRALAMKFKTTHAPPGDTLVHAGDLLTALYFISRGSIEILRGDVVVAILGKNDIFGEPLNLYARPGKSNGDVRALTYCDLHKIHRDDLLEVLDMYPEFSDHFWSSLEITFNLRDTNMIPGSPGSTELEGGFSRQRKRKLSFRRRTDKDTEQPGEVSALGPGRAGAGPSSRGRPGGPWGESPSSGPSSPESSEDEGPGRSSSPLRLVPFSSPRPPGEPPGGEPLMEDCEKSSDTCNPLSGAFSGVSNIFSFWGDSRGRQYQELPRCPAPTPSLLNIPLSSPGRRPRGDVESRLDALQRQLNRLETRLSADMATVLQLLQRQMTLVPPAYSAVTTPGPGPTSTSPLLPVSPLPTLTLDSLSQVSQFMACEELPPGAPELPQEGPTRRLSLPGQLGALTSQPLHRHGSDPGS
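Note: peak tail current of the secondary pulse compared with the same well before compound.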

SMILES | hERG current change (%, negative = inhibition) at 10uM [%]
Cc1ccccc1-n1c(-c2ccc(Br)o2)n[nH]c1=S | 13.5
COc1ccc(S(=O)(=O)Nc2ccccc2C)cc1 | 0.614
CCCOc1ccc(C2(C(=O)O)CCCC2)cc1 | 6.16
CC(C(=O)OCC(=O)Nc1cccc(S(=O)(=O)N(C)C)c1)N1C(=O)c2ccccc2C1=O (stereo not drawn) | -82.8
Cc1nn(Cc2cccc(C(=O)Nc3ccn(Cc4ccccc4F)n3)c2)c(C)c1[N+](=O)[O-] | 6.24
Nc1nc(COC(=O)C2CCN(C(=O)c3ccc(Cl)cc3)CC2)nc(Nc2ccccc2)n1 | -67.8
CCOc1ccc(-n2c(-c3ccccc3)c[n+]3c2CCC3)cc1.[Br-] | -54
COc1ccc(C(=O)Nc2ccc(Cl)cc2C(=O)NCCN2CCOCC2)cc1 | -12.3
CCN(CC(=O)NCc1ccc(Cl)cc1)C(=O)c1cc2ccccc2o1 | -32.2
CC(C)(C)c1ccc(OCCCNCc2ccccc2)cc1.O=C(O)C(=O)O | -19.5
Cc1ccc(C)c(NC(=O)CN(C)C(=O)c2cccc(S(=O)(=O)N3CCN(Cc4ccccc4)CC3)c2)c1 | 9.47
CN(c1ccc(OCC(=O)NCCc2ccccc2)cc1)S(=O)(=O)c1ccc(Cl)cc1 | 15.2
COC(=O)n1ccc(C(=O)Nc2ccccc2F)n1 | -8.09
COc1ccc(C)cc1S(=O)(=O)NCC(c1cccnc1)N1CCc2ccccc2C1 (stereo not drawn) | -25.3
COc1ccc(C2c3c(ncn(CCCO)c3=N)Oc3ccc4ccccc4c32)cc1 (stereo not drawn) | -33.9
N#Cc1ccccc1S(=O)(=O)N1CCC(C(=O)NCc2ccccc2CN2CCCC2)CC1 | -69.1
CCOc1ccc(N2C(=O)CN=C2Nc2ccccc2F)cc1 | 5.08
Fc1ccc(Cn2nnnc2CN2CCC(n3nnc4cc(C(F)(F)F)ccc43)CC2)cc1 | -69.6
Cn1cc(-c2nnnn2-c2ccccc2)c(=O)c2ccccc21 | -8.94
CC(C)CN(C(=O)COC(=O)c1c2c(nc3ccccc13)CCC2)c1c(N)n(Cc2ccccc2)c(=O)[nH]c1=O | 4.06
COc1ccc(NC(=O)c2ccc([N+](=O)[O-])o2)cc1 | 11.1
COC(=O)C1=C(C)N(CCc2ccccc2)C(=O)/C1=C\c1ccco1 | -4.19
COc1cc(-c2nn3c(COc4ccccc4)nnc3s2)cc(OC)c1OC | 14.8

SMILES | hERG current change (%, negative = inhibition) at 10uM [%]
Cc1cc(NCCCn2ccnc2)n2ncc(-c3ccc(Cl)cc3)c2n1 | -68
Cc1nc(N2CCOCC2)c2c(C)c(C(=O)Nc3ccc(C(F)(F)F)cc3)sc2n1 | -34.9
CCC(C(=O)OCCN(CC)CC)c1ccccc1.O=C(O)CC(O)(CC(=O)O)C(=O)O (stereo not drawn) | 4.45
COc1ccc(NC(=O)CN2CCC(C(=O)c3ccc(C)cc3)CC2)c(OC)c1 | -29.8
COc1ccc(-c2cc3ccccc3n2CC(O)CNCCO)cc1.O=C(O)C(=O)O (stereo not drawn) | 3.61
N/C(=N\OC(=O)c1cccc(C(F)(F)F)c1)c1cnccn1 | 16.7
CC(CCc1ccc(O)cc1)N1CCC(Oc2ccc(C(=O)N3CCCC3)cc2)CC1 (stereo not drawn) | -55.7
CCc1ccc(S(=O)(=O)NCCc2cn3ccccc3n2)s1 | -29.5
Cc1c(NC=C(C#N)C#N)c(=O)n(-c2ccccc2)n1C | 35.5
Cc1nn(CC#N)c(=O)n1-c1ccccc1F | 10.8
O=C(CSC1=NCCS1)NC(NC(=O)CSC1=NCCS1)c1ccccc1 | 18.6
Cc1csc(NC(=O)c2cccnc2)n1 | 13.5
CCNc1nc(NCC)nc(N/N=C/c2ccccc2)n1 | 4.81
CCS(=O)(=O)C1=NSC2=NC(=O)/C(=C\c3ccc(OC(=O)c4ccco4)c(OC)c3)C(=N)N21 | 8.51
O=C(NCCN1CCc2ccccc2C1)C1CCN(S(=O)(=O)N2CCCCC2)CC1 | -53.8
COc1ccc2[nH]c(C)c(CCNC(=S)Nc3cccc(C)c3C)c2c1 | 15.9
COc1ccc(CCN2CCCC(CN(C)Cc3cc(OC)c(OC)c(OC)c3)C2)cc1 (stereo not drawn) | -51.6
COc1cccc(CNCCO)c1OCc1ccccc1.Cl | -1.31
O=C(Nc1nnc(-c2ccc(Br)cc2)o1)c1cccc(N2C(=O)CCC2=O)c1 | 13.4
CC[C@H](C)[C@H](NC(=O)[C@H](Cc1ccc(O)cc1)NC(=O)[C@@H](N)C(C)C)C(=O)N[C@@H](Cc1cnc[nH]1)C(=O)N1CCC[C@H]1C(=O)N[C@@H](Cc1ccccc1)C(=O)O | 4.75
N/C(=N\OC(=O)/C=C/c1ccccc1)c1ccc(Br)cc1 | 4.83
Cc1ccc2[nH]c3c(c2c1)CCNC3=O | 4.86
